Source: PubChem BioAssay AID434973 (Sanford-Burnham Center for Chemical Genomics, 2010)
Out of some 330,000 compounds screened, about 4,900 (1.5%) were called active.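 The calls were made as follows: active = inhibition above about 50% at the single test dose (limit read from the data); inactive = the rest.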 Shown is part of a subset that was picked to be rich in actives.

Each compound was assayed against Sentrin-specific protease 7 (Homo sapiens) (UniProt Q9BQF6) (assay: SENP7 protease inhibitors, primary screen, biochemical, luminescence, uHTS (AID 434973;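 also: plate controls were DMSO with enzyme for no effect and no enzyme buffer wells for full effect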)). Conditions: recombinant SENP7, Z-RLRGG-aminoluciferin luminescence, 40 min; at 5 µM; hits give high values.

SMILES	inhibition
CCOc1ccc(-n2cnnn2)cc1S(=O)(=O)N1CCC(C)CC1C (configuration not stated)	7.69% (inactive)
COC(=O)C1=C(C)N(c2ccc(C)cc2)/C(=C/c2ccc(O)cc2)C1=O	8.14% (inactive)
Cc1cc(N=Nc2ccc3ccccc3c2)ccc1O	97.5% (active)
Cc1[nH]n(C(N)=S)c(=O)c1N=Nc1ccc(Cl)cc1Cl	51.8% (active)
O=C(Nc1ccccc1)c1ccc2c(c1)OCO2	88.5% (active)
Cc1ccc(/C=N/NC(=O)c2sccc2OCc2ccc(F)cc2)cc1	-13.6% (inactive)
COC(=O)Cc1csc(/N=C/c2c(O)n(-c3cccc(C(F)(F)F)c3)c(=O)c3ccccc23)n1	-1.46% (inactive)
Cc1ccccc1Nc1scc(-c2ccc(Br)cc2)[n+]1-c1ccccc1C	0.441% (inactive)
O=C(Cc1ccc(S(=O)(=O)N2CCOCC2)s1)N1CCN(c2ccc(C(F)(F)F)cc2[N+](=O)[O-])CC1	-8% (inactive)
COc1ccc(C(CCN(Cc2ccc(OC)c(OC)c2)C(=O)CCl)c2ccccc2)cc1 (configuration not stated)	-4.24% (inactive)
COc1ccc(OC)c2[nH]c(=O)c(CCNC(=O)C(=O)c3c[nH]c4ccccc34)cc12	4.26% (inactive)
O=C(CCS(=O)(=O)c1ccccc1Cl)Nc1ccc(S(=O)(=O)Nc2ncccn2)cc1	5.16% (inactive)
O=C(/C=C/c1ccc2c(c1)OCCO2)c1ccc(O)cc1	68.4% (active)
COc1cc2c(cc1OC)C(C)N(S(=O)(=O)c1cnc(Cl)c(Cl)c1)CC2 (configuration not stated)	7.13% (inactive)
Cc1nn2cc(-c3ccc(Cl)cc3)cnc2c1Br	88.2% (active)
CCCn1c(CCNc2nc(-c3ccc(OC)cc3)cs2)nc2ccccc21	0.961% (inactive)
CCc1ccc(NC(=O)C(=O)NNC(=O)c2cccs2)cc1	51.4% (active)
COc1ccccc1C(CNC(=O)c1cccc(S(=O)(=O)Nc2ccc(F)cc2)c1)N(C)C (configuration not stated)	-6.57% (inactive)
COc1ccc(/C=C2\SC(=S)N(CCC(=O)Nc3cccc(C(=O)O)c3)C2=O)cc1OC	-3.5% (inactive)
COc1ccc(OCC(O)CN(C)C(=O)C(C)Oc2ccccc2)cc1 (configuration not stated)	11.8% (inactive)
CC(=O)Nc1ccc(/C=N/NC(=O)c2cccs2)cc1	67.7% (active)
CC(=O)c1sc(N/N=C/c2ccc(C(C)C)cc2)nc1C	0.0938% (inactive)
CCCc1nc2oc3c(OCC)ncnc3c2c2c1COC(C)(C)C2	-3.93% (inactive)
O=C(CN1CCN(c2ccccc2F)CC1)c1ccc2c(c1)OCO2	8.23% (inactive)
COC(=O)CN1C(=O)[C@H]2[C@@H](/C=C/c3ccccc3)N3C(=O)CN(CC4CC4)C(=O)[C@@]3(Cc3ccccc3)[C@H]2C1=O	-16.2% (inactive)

SMILES	inhibition
C[N+](C)(C)CCNC(=O)c1c(O)c2c([nH]c1=O)CCCC2	4.83% (inactive)
COc1ccc(NS(=O)(=O)c2cc(C(=O)Nc3ccccc3C(=O)O)ccc2C)cc1	9.65% (inactive)
CC1CCCC(NC(=O)c2cc(-c3ccncc3)nc3ccccc23)C1C (configuration not stated)	-16.1% (inactive)
COCCN(CCOC)c1nc(N)c2c(N)nc3c(c2c1C#N)CC(=O)N3Cc1ccc(Cl)cc1	58.9% (active)
CN(C)S(=O)(=O)c1cc(C(=O)Nc2ccn(C)n2)c(Cl)cc1Cl	-0.713% (inactive)
O=C(CSc1nncn1-c1cccnc1)N1CCOCC1	5.85% (inactive)
CS(=O)(=O)n1nc(-c2ccco2)nc1N	3.45% (inactive)
CC[C@]1(C(=O)OC)[C@H]2C(=O)N(C)C(=O)[C@H]2[C@H]2CN(C)C(=NCc3ccccc3)N21	0.164% (inactive)
O=C(Nc1ccc2oc(-c3ccc4ccccc4c3)nc2c1)c1cccs1	-22.1% (inactive)
CN1CCN(S(=O)(=O)c2ccc(Nc3ccc(F)cc3)nc2)CC1	-1.19% (inactive)
COc1ccc(C(=O)Cc2cnn(-c3ccccc3)c2)c(O)c1	5.94% (inactive)
O=C(NCC1CCCO1)c1cc2c(s1)CCCC2 (configuration not stated)	7.59% (inactive)
CSc1ccccc1-c1nnc(-c2ccc(Cl)cc2)o1	28.1% (inactive)
COc1ccc(C(=O)COC(=O)Cn2cnc3c2c(=O)n(C)c(=O)n3C)c(OC)c1	-3.24% (inactive)
O=C(/C=C/c1ccc2c(c1)OCO2)NCc1ccc(F)cc1	-2.53% (inactive)
CCCc1ccc(OCCNC(=O)c2ccccc2Br)cc1	-1.05% (inactive)
CCOC(=O)CSc1nnc(-c2ccc([N+](=O)[O-])cc2)o1	-2.17% (inactive)
COC(=O)c1ccc(NC(=O)Nc2ccc(C)cc2)cc1	-0.387% (inactive)
CCn1ccnc1CN(C)C(=O)c1cc(COc2ccc(Cl)cc2OC)on1	5.22% (inactive)
CCOc1cc(NC(=O)CCl)c(OCC)cc1NC(C)=O	5.15% (inactive)
CC(C)c1c(C(=O)N/N=C/c2ccc(-c3ccccc3)cc2)nnn1-c1nonc1N	0.606% (inactive)
O=C(CSC(=S)N1CCOCC1)c1ccccc1	62.7% (active)
CCc1ccc(Oc2coc3cc(O)ccc3c2=O)cc1	-2.69% (inactive)
O=C(/C=C/c1ccc2c(c1)OCO2)NCc1cn2cc(Cl)ccc2n1	0.536% (inactive)
CC1CN(/C=C/C(=O)C(F)(F)F)CC(C)O1 (configuration not stated)	1.13% (inactive)

SMILES	inhibition
COc1ccccc1C1CCN(C(=S)Nc2ccc(Br)cc2)CC1	5.73% (inactive)
COc1cccc(/C=C/c2ccc3ccccc3n2)c1OC(C)=O	-1.58% (inactive)
Cc1ccnc(NC(=O)CNC(=O)c2ccccc2)c1	-1.59% (inactive)
Cc1cc(NC(=O)c2ccc(F)cc2)ccc1NC(=O)c1ccco1	64.1% (active)
CCN(CC(=O)NCC(=O)Nc1cccc(C)c1C)Cc1ccccc1	1.52% (inactive)
Cc1ccc(CN2CCN(c3ncccn3)CC2)c(C)c1	-3.53% (inactive)
CC(OC(=O)c1ccc2ccccc2n1)C(=O)c1ccccc1 (configuration not stated)	55.8% (active)
CCN(CC)S(=O)(=O)c1ccc(OC(C)C)c(N)c1	2.51% (inactive)
COc1ccccc1OCC(=O)O/N=C(\N)c1ccccn1	7.18% (inactive)
Cc1ccc(C(=O)O/N=C(\N)c2ccccn2)cc1Cl	95.8% (active)
Cc1ccc(-n2nc(-c3ccco3)cc2C(=O)NCc2cccnc2)cc1	0.29% (inactive)
COc1ccccc1C(=O)Nc1ccc(C)c(S(=O)(=O)N2CCCCC2)c1	-5% (inactive)
COc1ccc(C(=O)Nc2cccc(NC(=O)c3ccc(OC)cc3OC)n2)c(OC)c1	0.763% (inactive)
COc1cccc(C(=O)Nc2nc3ccc(S(C)(=O)=O)cc3s2)c1	91.1% (active)
COc1ccc(C(=O)NC(=S)Nc2ccc(Cl)cn2)cc1OC	-7.53% (inactive)
CC(C)(C)NC(=O)NCc1ccco1	-4.67% (inactive)
OC(COCC1COc2ccccc2O1)CN1CCN(c2ccc(F)cc2)CC1 (configuration not stated)	-0.332% (inactive)
COc1ccc(N2CCN(C(=O)c3ccc4c(Cl)c5c(nc4c3)CCCC5)CC2)cc1	-4.91% (inactive)
O=[N+]([O-])c1cc(S(=O)(=O)CCCN2CCOCC2)ccc1F	-6.87% (inactive)
COc1cccc(C(=O)Nc2ccc(N3CCCC3)cc2)c1	99.4% (active)
Cn1nccc1NS(=O)(=O)c1ccc(F)cc1	4.62% (inactive)
O=C(CSc1nnnn1-c1ccc(O)cc1)N1N=C(c2ccc3ccccc3c2)CC1c1ccccc1 (configuration not stated)	2.06% (inactive)
Cc1ccc2[nH]cc(CCNC(=O)C3CCCCC3)c2c1	5.37% (inactive)
CN(Cc1nc2ccccc2s1)C(=O)c1ccc(F)cc1	0.624% (inactive)
COC(=O)c1cccc(-n2[nH]nnc2=S)c1	8.95% (inactive)

SMILES	inhibition
O=C(/C=C/c1ccco1)NC(=S)Nc1ccccc1Br	-4.36% (inactive)
CCN(C(=O)C1CCCN(c2nc(-c3ccc(OC)cc3)no2)C1)c1ccc(OC)cc1 (configuration not stated)	-0.167% (inactive)
COc1ccc(N(CC(=O)NC2CCCCC2)C(=O)CNC(=O)c2ccco2)c(OC)c1	6.97% (inactive)
CC(=O)NC1C(Oc2ccc(C=O)cc2)OC(COC(C)=O)C(OC(C)=O)C1OC(C)=O (configuration not stated)	5.78% (inactive)
COc1ccccc1N=Cc1c(O)c2ccccc2oc1=O	88% (active)
CCC(=O)Nc1ccc2nn(-c3ccc(F)cc3)nc2c1	81.9% (active)
Cc1noc(C)c1C(=O)NC(C)c1ccc2c(c1)OCO2 (configuration not stated)	1.47% (inactive)
CCNC(=S)N1CCC(c2nc3cc(C)c(C)cc3[nH]2)CC1	1.02% (inactive)
COc1ccc2c(c1OC)C(=O)OC2Nc1nc(-c2ccccc2)cs1 (configuration not stated)	1.44% (inactive)
Cc1cnc(NC(=O)C2CCCC2)s1	0.0964% (inactive)
COc1ccc(S(=O)(=O)N2CCN(c3cnccn3)CC2)cc1	4.46% (inactive)
COc1cc(SC)ccc1C(=O)NNC(=O)C1COc2ccccc2O1 (configuration not stated)	5.69% (inactive)
Cc1ccc(-c2csc(NC3OC(=O)c4ccccc43)n2)cc1 (configuration not stated)	-11.5% (inactive)
O=C(COc1nc2ccccc2nc1N1CCOCC1)NCC(F)(F)F	-5.55% (inactive)
O=C(O)c1ccc(N=NN2CCOCC2)cc1	-2.47% (inactive)
COCc1nnc(NC(=O)c2ccc3c(c2)OCO3)s1	12.1% (inactive)
O=C(Nc1nc(-c2cccnc2)cs1)c1ccccc1F	28.5% (inactive)
COC(=O)c1ccc(NCC(=O)c2ccccc2)cc1	86.1% (active)
COc1ccc(-c2cn3cccnc3n2)cc1	1.35% (inactive)
CCOc1ccc(C(=O)Nc2cccc(-c3ccc4nncn4n3)c2)cc1	-7.35% (inactive)
CC(C)Oc1ccc(Oc2ccc(C(F)(F)F)cn2)cc1	-3.04% (inactive)
CCOc1ccc(C(O)Cc2nc3ccccc3n2C)cc1 (configuration not stated)	3.12% (inactive)
